Results as given in PubChem BioAssay (Tox21).
Calls of active or inactive are those of the source. Unless noted, calls come from the whole dose curve; as a rule, active = well fitted curve in the direction sought with a large enough effect in the repeat runs; inconclusive = weak or mixed curves; inactive = no such curve, though single readings can be large; an effect the other way counts as inactive or inconclusive.

Columns and labels:
[1] = qHTS assay to identify small molecule antagonists of the thyroid receptor (TR) signaling pathway - cell viability counter screen (AID 743064); note: nearly all actives have a fitted effect of over 50% in size; note: potency is the fitted concentration of half-maximal effect
Outline: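 Compounds were tested on GH3.TRE-Luc cells in the presence of T3 at 1 nM final. Following 23.5 h at 37 °C, cell viability was quantified by CellTiter-Fluor.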

[2] = test system: thyroid hormone receptor (rat, GH3 cells); experiment: qHTS assay to identify small molecule agonists of the thyroid receptor (TR) signaling pathway (AID 743066; calls by dose curve)
[3] = target: Estrogen receptor (Homo sapiens) (UniProt P03372); experiment: qHTS assay to identify small molecule antagonists of the estrogen receptor alpha (ER-alpha) signaling pathway (AID 743069; active = well fitted curve in the direction sought with a large enough effect in the signal ratio in the repeat runs, not every such curve was filed as active; inconclusive = weak or mixed curves, or effect the other way; inactive = no such curve, though single readings can be large or run the other way; the % refers to the signal ratio; note: potency is the fitted concentration of half-maximal effect)
Estrogen receptor (Homo sapiens), sequence (P03372 whole entry, looked up): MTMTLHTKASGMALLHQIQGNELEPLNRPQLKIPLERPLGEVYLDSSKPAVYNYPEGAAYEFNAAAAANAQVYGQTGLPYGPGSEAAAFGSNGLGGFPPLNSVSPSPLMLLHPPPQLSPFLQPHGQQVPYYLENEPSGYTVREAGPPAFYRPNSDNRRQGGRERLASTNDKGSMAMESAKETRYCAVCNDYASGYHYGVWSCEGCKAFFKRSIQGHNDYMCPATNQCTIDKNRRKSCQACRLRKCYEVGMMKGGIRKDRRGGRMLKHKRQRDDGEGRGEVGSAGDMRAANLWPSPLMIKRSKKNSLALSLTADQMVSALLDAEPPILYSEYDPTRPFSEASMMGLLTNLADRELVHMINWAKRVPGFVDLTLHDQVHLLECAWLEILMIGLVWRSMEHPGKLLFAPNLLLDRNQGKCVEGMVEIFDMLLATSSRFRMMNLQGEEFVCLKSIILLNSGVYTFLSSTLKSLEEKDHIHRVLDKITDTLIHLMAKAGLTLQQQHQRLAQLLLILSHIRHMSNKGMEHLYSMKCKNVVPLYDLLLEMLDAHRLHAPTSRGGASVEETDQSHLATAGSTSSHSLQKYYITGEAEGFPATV
Outline: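 A 17beta-estradiol challenge was applied right after compound transfer to ER-alpha-UAS-bla HEK293 cells previously kept in charcoal-stripped serum. Plates stood 18 hr at 37C and 5% CO2; fluorescence was read following 2 hr FRET substrate loading at room temperature.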

[4] = qHTS assay to identify small molecule antagonists of the estrogen receptor alpha (ER-alpha) signaling pathway - cell viability counter screen (AID 743074; calls by dose curve;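 note: HEK293 cells carrying ER-alpha-UAS-bla reporter stimulated with 17beta-estradiol; nearly all actives have a fitted effect of over 45% in size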)
[5] = target: Estrogen receptor (Homo sapiens) (UniProt P03372); experiment: qHTS assay to identify small molecule agonists of the estrogen receptor alpha (ER-alpha) signaling pathway (AID 743075; calls by dose curve;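 note: HEK293 GripTite cells with ER-alpha and UAS-driven beta-lactamase reporter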)
[6] = qHTS assay to identify small molecule antagonists of the estrogen receptor alpha (ER-alpha) signaling pathway using the BG1 cell line (AID 743080; calls by dose curve;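 note: BG1 cells stimulated with 17beta-estradiol alongside compound; nearly all actives have a fitted effect of over 25% in size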)
Outline: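 Endogenous full-length ER-alpha in BG1-Luc-4E2 cells drives a stably integrated 4×ERE luciferase gene; compounds were tested against 17beta-estradiol over 21.5 h, with luminescence and multiplexed viability fluorescence recorded.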

[7] = qHTS assay to identify small molecule antagonists of the estrogen receptor alpha (ER-alpha) signaling pathway using the BG1 cell line - cell viability counter screen (AID 743081);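 note: compound given together with 17beta-estradiol as the ER stimulus; nearly all actives have a fitted effect of over 45% in size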; note: potency is the fitted concentration of half-maximal effect
Aromatase (Homo sapiens) = Aromatase (Homo sapiens) (UniProt P11511); experiment: qHTS assay to identify aromatase inhibitors (AID 743083); note: nearly all actives have a fitted effect of over 55% in size; note: potency is the fitted concentration of half-maximal effect
Aromatase (Homo sapiens), sequence (P11511 whole entry, looked up): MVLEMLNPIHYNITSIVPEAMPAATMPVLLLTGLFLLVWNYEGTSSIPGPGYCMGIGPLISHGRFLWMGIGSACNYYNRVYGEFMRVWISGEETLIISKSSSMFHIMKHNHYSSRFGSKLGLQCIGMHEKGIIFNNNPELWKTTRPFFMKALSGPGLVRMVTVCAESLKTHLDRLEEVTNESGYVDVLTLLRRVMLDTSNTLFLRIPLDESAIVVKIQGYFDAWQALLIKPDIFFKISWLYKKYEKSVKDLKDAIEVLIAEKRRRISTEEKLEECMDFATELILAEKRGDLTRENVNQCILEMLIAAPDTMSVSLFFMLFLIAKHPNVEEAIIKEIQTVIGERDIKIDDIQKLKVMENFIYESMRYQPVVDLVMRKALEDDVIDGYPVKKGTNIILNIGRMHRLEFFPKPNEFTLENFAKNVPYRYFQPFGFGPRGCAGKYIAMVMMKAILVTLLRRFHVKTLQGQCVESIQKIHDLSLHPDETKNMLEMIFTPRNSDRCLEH

[8] = qHTS assay to identify aromatase inhibitors - cell viability counter screen (AID 743084);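 note: cells stimulated with testosterone during compound exposure; nearly all actives have a fitted effect of over 55% in size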; note: potency is the fitted concentration of half-maximal effect
[9] = target: Aryl hydrocarbon receptor (Homo sapiens) (UniProt P35869); experiment: qHTS assay to identify small molecule that activate the aryl hydrocarbon receptor (AhR) signaling pathway (AID 743085); note: nearly all actives have a fitted effect of over 15% in size; note: potency is the fitted concentration of half-maximal effect;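 for activation: HG2L7.5c1 human HepG2 liver cells with stably integrated DRE-driven firefly reporter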
Aryl hydrocarbon receptor (Homo sapiens), sequence (P35869 whole entry, looked up): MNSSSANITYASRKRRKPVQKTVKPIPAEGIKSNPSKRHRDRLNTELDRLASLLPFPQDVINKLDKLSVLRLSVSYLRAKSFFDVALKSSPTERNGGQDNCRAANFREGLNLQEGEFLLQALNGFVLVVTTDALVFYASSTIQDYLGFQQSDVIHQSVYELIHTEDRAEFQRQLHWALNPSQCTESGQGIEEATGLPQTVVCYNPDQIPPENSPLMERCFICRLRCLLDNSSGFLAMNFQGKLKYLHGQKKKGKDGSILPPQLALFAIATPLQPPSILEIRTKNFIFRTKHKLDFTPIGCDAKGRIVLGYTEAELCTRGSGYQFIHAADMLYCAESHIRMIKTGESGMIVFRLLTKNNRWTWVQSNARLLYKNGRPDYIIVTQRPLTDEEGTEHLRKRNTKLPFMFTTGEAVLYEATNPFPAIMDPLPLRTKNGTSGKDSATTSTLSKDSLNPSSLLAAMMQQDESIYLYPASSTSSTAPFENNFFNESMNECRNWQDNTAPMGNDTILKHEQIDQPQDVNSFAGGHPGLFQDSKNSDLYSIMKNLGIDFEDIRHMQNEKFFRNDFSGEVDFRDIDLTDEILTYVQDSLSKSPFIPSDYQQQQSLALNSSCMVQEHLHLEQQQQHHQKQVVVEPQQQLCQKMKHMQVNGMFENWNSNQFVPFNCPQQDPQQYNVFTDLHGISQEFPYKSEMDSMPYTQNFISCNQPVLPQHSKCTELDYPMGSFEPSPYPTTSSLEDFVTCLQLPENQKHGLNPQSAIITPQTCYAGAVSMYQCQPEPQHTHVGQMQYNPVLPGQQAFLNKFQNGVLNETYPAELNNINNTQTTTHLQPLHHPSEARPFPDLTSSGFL
Outline: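 24 h compound exposure, 37C, HepG2-derived HG2L7.5c1 cells with DRE-responsive luciferase. Readouts: fluorescence viability, then luminescence at room temperature after 30 min.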

[10] = qHTS assay to identify small molecule that activate the aryl hydrocarbon receptor (AhR) signaling pathway - cell viability counter screen (AID 743086);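 note: HepG2 liver cells carrying the AhR DRE luciferase reporter; nearly all actives have a fitted effect of over 45% in size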
Outline: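 HepG2-AhR-luc (HG2L7.5c1) cells, 4000/well, were preincubated 5 h at 37C, exposed to compound in qHTS format for 24 hr at 37C, then given CellTiter-Fluor for 30 min; viability was read as fluorescence in the reporter wells.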

[11] = target: Peroxisome proliferator-activated receptor gamma (Homo sapiens) (UniProt P37231); experiment: qHTS assay to identify small molecule agonists of the peroxisome proliferator-activated receptor gamma (PPARg) signaling pathway (AID 743094; active = well fitted activation curve with a large enough effect in the signal ratio in the repeat runs, not every such curve was filed as active; inconclusive = weak or mixed curves, or effect the other way; inactive = no such curve, though single readings can be large or run the other way; the % refers to the signal ratio)
Peroxisome proliferator-activated receptor gamma (Homo sapiens), sequence (P37231 whole entry, looked up): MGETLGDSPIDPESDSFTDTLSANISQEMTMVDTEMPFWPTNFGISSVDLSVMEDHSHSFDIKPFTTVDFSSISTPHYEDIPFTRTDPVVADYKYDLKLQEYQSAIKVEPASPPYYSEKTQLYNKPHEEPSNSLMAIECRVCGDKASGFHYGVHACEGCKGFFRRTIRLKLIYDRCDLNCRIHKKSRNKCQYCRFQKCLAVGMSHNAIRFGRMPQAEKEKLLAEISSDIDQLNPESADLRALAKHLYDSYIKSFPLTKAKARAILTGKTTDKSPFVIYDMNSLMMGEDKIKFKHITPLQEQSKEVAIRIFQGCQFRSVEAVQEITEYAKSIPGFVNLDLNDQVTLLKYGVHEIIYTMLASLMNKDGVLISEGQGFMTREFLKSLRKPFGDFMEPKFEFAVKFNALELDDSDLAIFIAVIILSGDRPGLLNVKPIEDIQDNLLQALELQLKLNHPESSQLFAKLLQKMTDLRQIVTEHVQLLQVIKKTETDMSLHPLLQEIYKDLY
Outline: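 Agonist activity was taken from a beta-lactamase reporter (FRET substrate, 1 h at room temperature) in HEK293H cells carrying a PPARg UAS-bla construct. Compounds in DMSO were incubated 17 h at 37C after a 5 h cell pre-incubation.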

[12] = target: Peroxisome proliferator-activated receptor gamma (Homo sapiens) (UniProt P37231); experiment: qHTS assay to identify small molecule antagonists of the peroxisome proliferator-activated receptor gamma (PPARg) signaling pathway (AID 743191; calls by dose curve; note: nearly all actives have a fitted effect of over 30% in size)
Outline: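 GeneBLAzer PPARg UAS-bla HEK293H cells carrying a UAS-driven beta-lactamase reporter were plated at 3000 cells/well, preincubated 5 h at 37C, then given compound for 17 h at 37C; LiveBLAzer B/G FRET substrate was read after 1 h at room temperature.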

[13] = qHTS assay for small molecule agonists of the antioxidant response element (ARE) signaling pathway (AID 743202; active = well fitted activation curve with a large enough effect in the signal ratio in the repeat runs, not every such curve was filed as active; inconclusive = weak or mixed curves, or effect the other way; inactive = no such curve, though single readings can be large or run the other way; the % refers to the signal ratio; note: potency is the fitted concentration of half-maximal effect)
Outline: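 Following a 16 h, 37 C exposure of reporter HepG2 cells (ARE-driven beta-lactamase, 2,000 cells/well) to compounds, FRET substrate was applied for 2 h at room temperature and fluorescence intensity recorded.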

[14] = qHTS assay for small molecule agonists of the antioxidant response element (ARE) signaling pathway - cell viability counter screen (AID 743203; calls by dose curve; note: nearly all actives have a fitted effect of over 55% in size)
Outline: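 Viability counter screen: CellTiter-Glo luminescence, read after 30 min at room temperature, in ARE-bla HepG2 wells. Compound exposure lasted 16 h at 37C/5% CO2, following a 5 h pre-incubation of the cells after plating.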

[15] = qHTS assay for small molecule activators of the heat shock response signaling pathway - cell viability counter screen (AID 743209); note: nearly all actives have a fitted effect of over 50% in size; note: potency is the fitted concentration of half-maximal effect
Outline: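 Cytotoxicity counter screen run in the same wells as the heat-shock bla reporter assay: HeLa HSE-bla cells, 5 h compound exposure at 37 C, viability read by CellTiter-Glo luminescence.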

[16] = qHTS assay for small molecule activators of the heat shock response signaling pathway (AID 743210; active = well fitted activation curve with a large enough effect in the signal ratio in the repeat runs, with a control signal flat, not every such curve was filed as active; inconclusive = weak or mixed curves; the % refers to the signal ratio)
Outline: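 Heat shock element–beta-lactamase HeLa reporter cells; qHTS with compounds for 5 h at 37 C; detection by FRET substrate fluorescence after 2.5 h at RT.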

[17] = qHTS assay to identify small molecule antagonists of the thyroid receptor (TR) signaling pathway (AID 743065); note: nearly all actives have a fitted effect of over 55% in size
Outline: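 GH3.TRE-Luc rat pituitary cells carrying two TR response elements driving luciferase were plated for 4 h, given compound plus 1 nM T3 (final), and incubated 23.5 h at 37 C. ONE-Glo luminescence measured reporter inhibition; CellTiter-Fluor fluorescence tracked cytotoxicity.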

[18] = target: Estrogen receptor (Homo sapiens) (UniProt P03372); experiment: qHTS assay to identify small molecule agonists of the estrogen receptor alpha (ER-alpha) signaling pathway using the BG1 cell line (AID 743079); settings: BG1Luc4E2 cells, ERE-luciferase agonist, 22 h; note: nearly all actives have a fitted effect of over 20% in size; note: potency is the fitted concentration of half-maximal effect
[19] = qHTS assay to identify small molecule antagonists of the peroxisome proliferator-activated receptor gamma (PPARg) signaling pathway - cell viability counter screen (AID 743194); settings: Potency: co-treated with 50 nM rosiglitazone; note: nearly all actives have a fitted effect of over 55% in size
Outline: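 PPARg-UAS-bla HEK293H cells were plated, rested 5 h at 37 C, then treated with compounds plus rosiglitazone (50 nM final) for 17 h at 37 C; viability was then read by CellTiter-Glo luminescence after 30 min at room temperature.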
% is set by controls: 0 for no effect and ±100 for the full control effect.

ClC(Cl)Br
inactive: Potency [1] | Potency [2] | Potency [3] | outcome [4] | Potency [5] | Potency [6] | Potency [7] | Potency (Aromatase (Homo sapiens)) | Potency [8] | Potency [9] | outcome [10] | outcome [11] | Potency [12] | Potency [13] | Potency [14] | Potency [15] | outcome [16]

N#CCNCC#N
inactive: Potency [1] | Potency [17] | Potency [3] | outcome [4] | Potency [5] | activation ([18]; at 70.3 µM (top of the series)) -9.97% | Potency [6] | Potency (Aromatase (Homo sapiens)) | Potency [8] | Potency [9] | outcome [10] | Potency [12] | Potency [13] | Potency [15] | outcome [16]

Cc1ncsc1CCCl
inactive: Potency [1] | Potency [2] | Potency [3] | outcome [4] | Potency [5] | activation ([18]; at 70.3 µM (top of the series)) 1.72% | Potency [6] | Potency (Aromatase (Homo sapiens)) | Potency [8] | outcome [10] | outcome [11] | Potency [13] | Potency [14] | Potency [15]

CS(=O)(=O)c1cc(C(F)(F)F)ccc1C(=O)c1cnoc1C1CC1
inactive: Potency [1] | Potency [2] | Potency [3] | outcome [4] | Potency [5] | activation ([18]; at 70.3 µM (top of the series)) 0.699% | Potency [6] | Potency [7] | Potency (Aromatase (Homo sapiens)) | Potency [8] | Potency [9] | outcome [10] | outcome [11] | Potency [19] | Potency [13] | outcome [16]

CCCCc1c(C)nc(NCC)[nH]c1=O
inactive: Potency [1] | Potency [2] | Potency [3] | outcome [4] | Potency [5] | activation ([18]; at 70.3 µM (top of the series)) 0.176% | Potency [6] | Potency [7] | Potency (Aromatase (Homo sapiens)) | Potency [8] | Potency [9] | outcome [10] | outcome [11] | Potency [12] | Potency [19] | Potency [13] | Potency [15]

CC(CC(C#N)(c1ccccc1)c1ccccc1)N(C)C (stereo not drawn)
active: Potency [1] 24.2 µM
inactive: Potency [2] | Potency [3] | outcome [4] | Potency [5] | activation ([18]; at 70.3 µM (top of the series)) -6.75% | Potency [6] | Potency [7] | Potency (Aromatase (Homo sapiens)) | Potency [8] | Potency [9] | Potency [14] | Potency [15] | outcome [16]

NC(=O)c1cc([N+](=O)[O-])cc([N+](=O)[O-])c1
active: Potency [13] 23.7 µM
inactive: Potency [1] | Potency [2] | Potency [3] | outcome [4] | Potency [5] | Potency [6] | Potency [7] | Potency (Aromatase (Homo sapiens)) | Potency [8] | outcome [10] | Potency [12] | outcome [16]

O=C1CN=C(c2ccccc2)c2cc([N+](=O)[O-])ccc2N1
inactive: Potency [1] | Potency [2] | Potency [3] | outcome [4] | Potency [5] | activation ([18]; at 70.3 µM (top of the series)) -1.51% | Potency [6] | Potency [7] | Potency (Aromatase (Homo sapiens)) | Potency [8] | Potency [9] | outcome [10] | outcome [11] | Potency [12] | Potency [19] | Potency [13] | Potency [15] | outcome [16]

COc1cccc2c1cc([N+](=O)[O-])c1c(C(=O)O)cc3c(c12)OCO3
inactive: Potency [2] | Potency [5] | outcome [16]
active: Potency [1] 3.06 µM | Potency [3] 21.9 µM [inconclusive] | Potency [7] 61.1 µM | Potency (Aromatase (Homo sapiens)) 10.9 µM | Potency [8] 24.3 µM | Potency [15] 3.89 µM

CC(=O)CC(c1ccc(Cl)cc1)c1c(O)c2ccccc2oc1=O (stereo not drawn)
inactive: Potency [1] | Potency [2] | Potency [3] | outcome [4] | Potency [5] | activation ([18]; at 95 µM (top of the series)) -6.05% | Potency [6] | Potency [7] | Potency (Aromatase (Homo sapiens)) | Potency [8] | Potency [9] | outcome [10] | Potency [12] | Potency [19] | Potency [14] | outcome [16]

O=[N+]([O-])c1ccc(CBr)cc1
inactive: Potency [1] | Potency [2] | Potency [3] | outcome [4] | Potency [5] | activation ([18]; at 95 µM (top of the series)) 2.58% | Potency [6] | Potency [7] | Potency (Aromatase (Homo sapiens)) | Potency [8] | Potency [9] | outcome [10] | outcome [11] | Potency [19] | Potency [15] | outcome [16]

CNCC(=O)c1ccc(O)c(O)c1
inactive: Potency [1] | Potency [17] | Potency [2] | Potency [5] | activation ([18]; at 70.3 µM (top of the series)) -0.0937% | Potency [6] | Potency (Aromatase (Homo sapiens)) | Potency [8] | Potency [9] | outcome [10] | outcome [11] | Potency [12] | Potency [19] | Potency [14] | Potency [15]

O=P(O)(Oc1ccccc1)Oc1ccccc1
inactive: Potency [1] | Potency [2] | Potency [3] | outcome [4] | Potency [5] | activation ([18]; at 70.3 µM (top of the series)) 1.22% | Potency [6] | Potency [7] | Potency (Aromatase (Homo sapiens)) | Potency [8] | Potency [9] | outcome [10] | outcome [11] | Potency [12] | Potency [19] | Potency [13] | Potency [14]

CCCSP(=S)(OCC)Oc1ccc(Cl)cc1Cl (stereo not drawn)
inactive: Potency [1] | Potency [2] | Potency [3] | outcome [4] | Potency [6] | Potency [7] | Potency (Aromatase (Homo sapiens)) | Potency [8] | outcome [10] | outcome [11] | Potency [12] | Potency [19] | Potency [14] | Potency [15] | outcome [16]
active: Potency [18] 38.6 µM | Potency [9] 54.5 µM

Clc1cccc(N2CCNCC2)c1
inactive: Potency [1] | Potency [2] | Potency [3] | outcome [4] | Potency [5] | activation ([18]; at 70.3 µM (top of the series)) 10.2% | Potency [6] | Potency [7] | Potency (Aromatase (Homo sapiens)) | Potency [8] | outcome [10] | outcome [11] | Potency [12] | Potency [19] | Potency [13] | Potency [14] | Potency [15]

CNNC
inactive: Potency [1] | Potency [2] | Potency [3] | outcome [4] | Potency [5] | activation ([18]; at 95 µM (top of the series)) -3.86% | Potency [6] | Potency [7] | Potency (Aromatase (Homo sapiens)) | Potency [8] | Potency [9] | outcome [10] | outcome [11] | Potency [19] | Potency [14] | Potency [15] | outcome [16]
